# Sampled rows, rich in hits. Any-hit rate of the full collection: about 1.8%.
# pAkt inh: HTS Assay for Inhibitors of Akt Phophorylation: Primary Screen; Neuro2A IGF-stimulated pAkt S473 HTRF, 20 min; stronger effect = lower value; 360,000 compounds, 0.32% hits; activity change, % for hits at 50 µM; in the data active means activity change below about -80%; inconclusive means mostly about -51% to -80%; further: on the % scale 0 is the no-effect control and ±100 the full control effect
#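 Single-point screen (50 µM final compound) in Neuro2A cells stimulated 20 min with 6 nM IGF at 37 deg C. After lysis, Ser473-phosphorylated Akt read by HTRF (ex 330 nm, em 615/665 nm) as the 665/615 ratio.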
# BRCA1 expr up: qHTS Assay to Identify Small Molecule Activators of BRCA1 Expression; MCF7-BRCA1-FFLuc reporter, luminescence, 48 h; response scale: scaled: vehicle 0%, 10 µM genistein 100%; Potency, µM (top dose mostly 46.1 µM), for the others: top-dose activation, hits mostly activators; 380,000 compounds, 1.1% hits; further: potency means the concentration at half of the fitted maximal effect; nearly all actives have a fitted effect of over 80% in size
#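 Cells: MCF7-BRCA1-FFLuc, 2000/well. Exposure: 48 h, 37 °C, 5% CO2. Read: luminescence, 15 min post-substrate. Controls: genistein 10 microM (maximal activation), DMSO (neutral).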
# AT treatment: qHTS Assay for Identifying a Potential Treatment of Ataxia-Telangiectasia; F2112 A-T fibroblasts, KAP-1 phosphorylation AlphaLISA; neocarzinostatin DNA damage 30 min before lysis; Potency, µM (highest dose often 57.5 µM), inactives show top-dose activation, hits mostly activators; 320,000 compounds, 0.19% hits; further: potency means the concentration at half of the fitted maximal effect; % of control where 0% means no effect; nearly all actives have a fitted effect of over 45% in size
#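 hTERT-immortalized A-T patient fibroblasts (F2112), 500 cells/well in OPTI-MEM, 1% FBS, got compounds for 60 min, then NCS for 30 min at 37C. Lysates were then assayed for phospho-KAP-1 by AlphaLISA (anti-pKAP1 donor, anti-KAP1 acceptor beads), 6 hr at 25C.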
# CCT modulator: High-Throughput Screening for Modulators of Cytosolic Chaperonin Activity | purified chaperonin ATPase assay, HTRF ADP detection, 30 min | activity change, % (no concentration beside the values), hits read low | 360,000 compounds, 0.3% hits; in the data active means activity change below about -30%; further: on the % scale 0 is the no-effect control and ±100 the full control effect
#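 ATPase activity: ADP formed was measured by HTRF Transcreener (665/615 nm ratio) after 30 min at 37 deg C with 10 uM ATP. Compounds screened at one 76 uM concentration against 40 or 20 nM TRiC in Tris pH 7.4/KCl/MgCl2/DTT buffer.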
# Mm-Cpn inhibitor: Inhibitors of TCP-1 ring complex (TRiC) of Methanococcus maripaludis (MmCpn): qHTS; Chaperonin Mm-Cpn (Methanococcus maripaludis); purified Mm-Cpn ATPase, ADP Transcreener TR-FRET; Potency, µM (titrated, usually from 76.9 µM), without a hit: at the highest dose activity, negative = inhibition, hits mostly inhibitors; 330,000 compounds, 0.031% hits; AID 504842, 2011; further: potency means the concentration at half of the fitted maximal effect; on the % scale 0 is the no-effect control and ±100 the full control effect; nearly all actives have a fitted effect of over 80% in size
#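 Eu-cryptate anti-ADP/ADP-d2 competition gives a ratio inversely related to ADP. Enzyme at 25 nM was pre-exposed to compound for 10 min, then given 10 uM ATP for 30 min, 37°C throughout.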
# * hit, by the source's call; i = inactive; ? = inconclusive; · = no result given. Unless noted, the call rests on the fitted dose curve; in most records, active means well fitted curve in the direction sought with a large enough effect; inconclusive means small, poorly fitted or top-dose-only effect, or another doubt; inactive means no such curve, though single readings can be large; an effect the other way counts as inactive or inconclusive.
SMILES,pAkt inh,BRCA1 expr up,AT treatment,CCT modulator,Mm-Cpn inhibitor
CCNC(=O)C1(C)CCN(Cc2ccc(-c3ccccc3)cc2)C1 (stereo not given),i,16%,·,-3,·
CSCCC(NC(=O)c1ccco1)C(=O)NCC1CCCCC1 (stereo not given),i,2%,0%,3,0%
O=c1c2ccccc2c(C=NCCCN2CCOCC2)c(O)n1Cc1ccc2c(c1)OCO2,i,5%,0%,-38*,3%
CCSc1nc2ccccc2n1C(=O)/C=C/c1ccc(OC)c(OC)c1,i,-83%,22µM*,0,?
C=CCc1cccc(C=Nc2c[nH]c(=O)[nH]c2=O)c1O,i,-18%,-2%,2,0%
Cc1ccc(NC(=O)c2ccc(OC(=O)C(C)Oc3ccc(Cl)cc3C)cc2)cc1 (stereo not given),i,5µM*,2%,-1,0%
CC(NC(=O)CSc1nnnn1C1CC1)c1ccccc1Br (stereo not given),i,1%,5%,-3,-1%
C(=Nc1ccc2ccccc2n1)c1ccccn1,·,33%,·,·,·
Cc1ccc(OCC(O)Cn2c(=N)n(CCN3CCCCC3)c3ccccc32)cc1 (stereo not given),-113%*,-92%,1%,-1,-1%
COc1cc(OC)cc(C(=O)Nc2ccc3nc4n(c(=O)c3c2)CCCCC4)c1,i,4.5µM*,-4%,-6,0%
c1ccc(-c2nc3ccccn3c2NC2CCCC2)nc1,i,-59%,22%,-1,-4%
O=C(COC(=O)c1cc(=O)[nH]c2ccccc12)c1ccc(Br)cc1,i,-2%,1%,-126*,0%
O=C(O)c1ccc(S(=O)(=O)N[C@@H](Cc2ccc(O)cc2)C(=O)O)cc1,·,·,1%,·,0%
COc1ccc(C(=O)NC2CC2)cc1OC1CCN(Cc2ccccc2)CC1,i,4%,-1%,-4,1%
O=c1oc(Nc2cccc(Cl)c2)nc2ccccc12,i,7.1µM*,4%,-1,-2%
CC1CCN(c2oc(-c3ccccc3Cl)nc2C#N)CC1,i,6.3µM*,0%,2,-2%
C[N+]1(CC(=O)c2ccc(Oc3ccc(C(=O)C[N+]4(C)CCOCC4)cc3)cc2)CCOCC1,·,6%,·,·,·
O=C(CCNC(=O)Cn1cnc2ccccc2c1=O)NCC1COc2ccccc2O1 (stereo not given),-107%*,-2%,-7%,-1,0%
N#Cc1cc(-c2ccc(Cl)cc2)cn(Cc2c(Cl)cccc2Cl)c1=O,-95%*,-32%,-7%,-2,0%
O=C(NNC(=S)Nc1ccccc1Cl)c1ccccc1,i,13µM*,15%,-1,1%
O=c1[nH]c(=O)n([C@H]2C[C@@H](O)[C@@H](CO)O2)cc1F,·,0%,·,·,·
CC(C)(CNC(=O)c1cccc(F)c1)CNC(=O)c1cccc(F)c1,i,3%,·,2,·
Cc1cc(/C=C2/C(=O)N(C)C(=S)N2C)c(C)n1C1CC1,i,11µM*,-16%,-1,-10%
COc1ccc(C2=NOC(C(=O)NC(C)(C)C)C2)cc1 (stereo not given),i,12%,9%,-1,3%
O=S(=O)(N1CCN(c2nc(-c3cccs3)nc3ccccc23)CC1)C(F)(F)F,·,6%,·,·,·
SMILES,pAkt inh,BRCA1 expr up,AT treatment,CCT modulator,Mm-Cpn inhibitor
C=CCn1c(-c2csc(-c3ccc(Cl)cc3)n2)n[nH]c1=S,i,35%,-4%,0,-2%
CC(=NCCCn1ccnc1)c1c(C)[nH]n(-c2ccc([N+](=O)[O-])cc2)c1=O,i,35%,-4%,-3,40µM*
CCC[C@H]1CC(=O)C=C(c2ccc(OC)cc2)ON1C(=O)OC(C)(C)C,i,0%,·,1,·
O=C(NCc1cccc(C(F)(F)F)c1)C1CCCN(c2cnccn2)C1 (stereo not given),i,3%,-3%,-3,1%
O=C(COC(=O)c1cc2ccccc2oc1=O)Nc1cccc(S(=O)(=O)N2CCCCCC2)c1,i,8%,8%,-2,0%
COc1cc(OC)c(/C=C/c2c3ccccc3cc[n+]2C)c(OC)c1,·,-62%,·,·,·
